High-throughput results from PubChem.
Shiga inhibitor: blocks Shiga toxin action in Vero cells. Vero cells, Shiga toxin protein synthesis inhibition reporter. 9.2% of 290,000 active. inhibition, % at 38.7 µM. AID 2315; in the data active means inhibition mostly above about 28%, no sharp cut-off; inactive means mostly below about 43%; further: 0% is about no effect
Sm TGR inh: inhibitors of Schistosoma mansoni thioredoxin glutathione reductase; Q962Y6; 3% of 360,000 active; purified TGR, DTNB reduction, TNB absorbance 405 nm; Potency, µM (titrated, usually from 114 µM), for the others: top-dose activity change, negative = inhibition, actives largely listed as inhibitors; active means well fitted inhibition curve with a large enough effect; inconclusive means small, poorly fitted or top-dose-only effect; inactive means no such curve, though single readings can be large or run the other way; further: potency means the concentration at half of the fitted maximal effect; on the % scale 0 is the no-effect control and ±100 the full control effect; nearly all actives have a fitted effect of over 60% in size
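Kinetic colorimetric format: TGR-catalysed, NADPH-driven DTNB reduction monitored via TNB absorbance. Enzyme dispensed at 20 nM; compound exposure 15 min at room temperature before reaction start.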
FMDV inh: foot and mouth disease virus antiviral activity. Potency, µM (top dose mostly 57.9 µM), inactives show top-dose activity change, negative = inhibition, most hits filed as inhibitors. 1.2% of 410,000 active. FMDV antiviral cell-based qHTS; calls by dose curve; tested in HEK293T cells; further: read-out not given here; potency means the concentration at half of the fitted maximal effect; on the % scale 0 is the no-effect control and ±100 the full control effect; nearly all actives have a fitted effect of over 45% in size
CHX counter: counter-screen hit for Shiga toxin inhibitors, cycloheximide | cell reporter, cycloheximide protein synthesis inhibition counterscreen | max response, % | 12% of 300,000 active; in the data active means max response mostly above about 13%, no sharp cut-off; inactive means mostly below about 14%; further: read at 38.3 µM for the half of the compounds with a filed dose; 0% is about no effect
Starred values were filed as active, the others as inactive; i = inactive; u = inconclusive; x = not tested or not shown; ! = not confirmed by another sample. A selection: hits, their analogues and other compounds. The true share with any hit is near 12%.

SMILES	Shiga inhibitor	Sm TGR inh	FMDV inh	CHX counter
CCOc1ccc(NC(=O)NC(C)c2c(-n3cccc3)sc3c2CCN(CC)C3)cc1 (centres undefined)	x	-9%	10%	x
CN(C)S(=O)(=O)c1cc(NC(=O)CN2CCN(c3ccc(O)cc3)CC2)ccc1Cl	25	79µM*	-8%	-1
O=C(CN1CC(=O)Oc2ccccc21)OCC(=O)c1ccccc1	-5	-23%	x	11
COc1ccc(NC(=O)/C(C#N)=C/c2ccc(Br)o2)cc1	52*	-25%	44%	22*
C[C@@H]1CN=C2N(CCNC(=O)CCC3CCCCC3)[C@H](Cc3ccc(O)cc3)CN21	-4	5µM*	-16%	-3
Cn1ncc(S(=O)(=O)Cc2ccccc2)c(Cl)c1=O	19	0.16µM*	-68%	9
NS(=O)(=O)c1ccc(NCc2ccccc2OCc2ccccc2F)cc1	11	3%	x	2
COc1ccc(N2CCN(C(=O)c3ccc4c(c3)NC(=O)C(CSCc3c(F)cccc3Cl)N4)CC2)cc1 (centres undefined)	-11	56µM*	x	-4
Cc1ccccc1N=Nc1c(O)[nH]c2ccccc12	x	x	72%	x
Cn1c(=O)oc2cc(S(=O)(=O)NC(Cc3ccccc3)C(=O)Nc3ccc(F)c(Cl)c3)ccc21 (centres undefined)	x	1%	2%	x
O=C(O)/C=C/C(=O)NNC(=O)c1cccc(Br)c1	39*	u	-4%	25*
CCN1CCN(c2ccc(NC(=O)c3ccco3)cc2)CC1	34*	3%	43%	42*
O=C(N/N=C/c1ccc(O)cc1)c1cc(C2CC2)[nH]n1	-30	1%	18%	12
C(=N\Nc1nc2ccccc2s1)/c1ccco1	45*	6%	x	44*
CCC(C)Sc1cccc(-c2nc3ccc(C)cn3c2NCc2ccccc2)c1 (centres undefined)	x	-27%	32µM*!	x
Cc1ccnc(NC(=S)NC(=O)c2cccs2)c1	160*	4%	43%	78*
Cc1cccc(N2CCN(C(=O)c3cccc(-n4c(C)nc5cccnc54)c3)CC2)c1C	x	-5%	u	x
COc1ccc(C(=O)Nn2c(SCC(=O)NCc3ccccc3)nc3ccccc3c2=O)cc1	44	-21%	u	51*
Cc1cc(C)c(NC(=O)C2CCN(c3nnc(C)c4c(C)n(-c5ccccc5)nc34)CC2)c(C)c1	x	-4%	-11%	x
Cc1c(NC(=O)c2ccccc2NC(=O)c2ccccc2)cccc1C(=O)O	-4	1%	12%	-3
Cc1ccc(/C=C/c2nc3ccccc3c(=O)[nH]2)cc1	71*	17%	16µM*	54*
Cc1ccc(C(=O)/C=C/N(C)C)o1	26	0%	5%	16
CN1CCN(C(=O)C(=O)Nc2c3c(nn2-c2cccc(Cl)c2)CSC3)CC1	x	3%	-21%	x
Cc1ccnc(NC(=O)Cn2cc([N+](=O)[O-])cn2)c1	89*	10%	75%	43*
COc1ccc(/C=N/Nc2nc(-c3ccc(C)cc3)c(NC(C)=O)s2)cc1	19	4%	53%	21
SMILES	Shiga inhibitor	Sm TGR inh	FMDV inh	CHX counter
CCCCOc1ccc(NC(=O)c2cc(F)c(F)cc2Cl)cc1	22	5%	6%	10
CCN(C(=O)c1cc(S(=O)(=O)N2CCc3ccccc32)cn1C)c1cccc(C)c1	x	8%	-5%	x
COc1cccc(C(=O)CN2CCN(S(=O)(=O)c3cccc([N+](=O)[O-])c3)CC2)c1	-4	18µM*	-23%	2
CCOc1ccc(OCC)c(NC(=O)c2cnn(-c3ccc(F)cc3)c2-n2cccc2)c1	x	-4%	-18%	x
CCOc1ccc(NC(=O)C(C)n2c(=O)cc(-c3ccccc3)c3c(C)nn(C)c32)cc1 (centres undefined)	x	-7%	-14%	x
Cc1cccc(OCc2nc3ccccc3n2C)c1	29*	-2%	0%	37*
CCc1nnc(SCc2cc(C)ccc2C)c2cc3sc(C)cc3n12	x	13%	-12%	x
O=C(CSc1nc2ccsc2c(=O)n1NC(=O)c1ccccc1)NCc1ccco1	35	-27%	30%	14
CN1c2ccsc2C(O)=C(C(=O)Nc2ccccc2)S1(=O)=O	-1	5%	1%	11
